# Laboratory results published in PubChem BioAssay AID488890 (Southern Research Specialized Biocontainment Screening …, 2010).
# The campaign covered roughly 320,000 compounds. About 1,300 (0.41%) were called active. Inconclusive results (about 3%) are left out. No rule for the calls is given here. Only a sample is shown. Results with a measured potency or affinity are listed apart.
# Experiment: growth inhibition of non-replicating M. tuberculosis (AID 488890);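 also: plate controls were DMSO cells for no effect and high antibiotic wells for full effect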
# Details: Mycobacterium tuberculosis non-replicating, at 25 µM, stronger effect = higher value
row,SMILES,inhibition [%]
1,O=C(CSc1nnc2ccccn12)N1CCc2ccccc2C1,-9.62
2,Cc1ccccc1CN1C(=O)/C(=C\c2ccc(C(=O)NCCN3CCOCC3)cc2)Sc2ccccc21,34.3
3,O=C(COC(=O)c1cccnc1Cl)Nc1cc(S(=O)(=O)N2CCOCC2)ccc1Cl,-5.03
4,O=C(CC1CCCCC1)NCC1CCCO1 (stereo unspecified),69.3
5,Cc1ccc(N(Cc2cc3ccc(C)cc3[nH]c2=O)S(=O)(=O)c2ccccc2)c(C)c1,3.45
6,CCCCOC(=O)C1CCCC(C)N1 (stereo unspecified),0.64
7,CCCCOC(=O)C1CCC[C@@H](C)N1 (stereo partly specified),-6.13
8,Cc1ccc(NC(=O)COC(=O)CN2C(=O)C3CCCCC3C2=O)cc1S(=O)(=O)N1CCOCC1 (stereo unspecified),6.8
9,O=C(N/N=C/c1cc([N+](=O)[O-])ccc1O)NC12CC3CC(CC(C3)C1)C2,54.2
10,O=C(N/N=C/c1cc([N+](=O)[O-])ccc1O)C1C2CCCCC21 (stereo unspecified),77.2
11,CCNC(=O)C(=O)N/N=C/c1cc([N+](=O)[O-])ccc1O,27.1
12,O=C1NCCCC1C(=O)N/N=C/c1cc([N+](=O)[O-])ccc1O (stereo unspecified),15.8
13,CC1(C)Cc2nc3sc(C(N)=O)c(N)c3cc2CO1,-3.96
14,O=C(CCC1CCCC1)NCCCNC(=O)CCC1CCCC1,72.8
15,Cc1nc([N+](=O)[O-])c(Sc2nc3ccccc3n2C)n1Cc1ccccc1,70.5
16,C=C(C)C(=O)Nc1cccc(C2=NOC3(C2)C[C@H](C(N)=O)N(C(=O)CC#N)C3)c1 (stereo partly specified),-3.19
17,CCCCCCCCCn1cc(C(C)=O)c(=O)[nH]c1=O,71.1
18,CCCCCCCCn1cc(C(C)=O)c(=O)[nH]c1=O,79.8
19,COc1ccc(-n2nc(C(=O)NCC(=O)O)c3ccccc3c2=O)cc1,-2.99

row,SMILES,inhibition [%]
1,COc1ccc(NC(=O)Nc2cccc(NC(C)=O)c2)c(OC)c1,15.4
2,COCCNc1nnc(SCC(=O)NNC(=O)c2ccccc2)s1,-9.33
3,CC(=O)Oc1ccc(/C=C2/C(=O)N(c3ccccc3)N=C2C)cc1,32.7
4,COc1ccc(/C=C2/C(=O)N(c3ccccc3)N=C2C)cc1,0.19
5,C(=N\N=C\c1ccccc1)/c1ccccc1,9.87
6,CCc1nn(CCCC(=O)N2CCC(C)CC2)c(=O)c2cc3occc3n12,2.85
7,COc1ccc(CNC(=O)c2cnccn2)cc1,66.2
8,O=C(NCc1ccc(Cl)cc1)c1cnccn1,68.3
9,O=C(NCc1ccncc1)c1cnccn1,-7.93
10,NS(=O)(=O)c1ccc(CNC(=O)c2cnccn2)cc1,-8.46
11,CSc1ccc(NC(=O)NCCCN2CCN(c3ccccc3F)CC2)cc1,50.5
12,Cc1cc(C)cc(NC(=O)C2C3C=CC4(O3)C2C(=O)N(CCCN2CCCCC2)C4C(=O)NC2CCCCC2)c1 (stereo unspecified),8.2
13,Cc1cc(OC(=O)c2ccc(S(=O)(=O)N3CCCCC3)cc2)c([N+](=O)[O-])c(=O)[nH]1,-2.75
14,Cc1cc(C(=O)OCC(=O)Nc2cc(Cl)ccc2C)c(C)o1,0.98
15,O=C(NCc1ccco1)c1ccc(NS(=O)(=O)c2cccc(F)c2)cc1,29.2
16,CC(C)COc1ccc(C(=O)Nc2ccc(N3CCOCC3)cc2N2CCOCC2)cc1,43
17,COc1cccc2cc(-c3nnc(-c4ccccc4)o3)c(=O)oc12,79.1
18,COc1ccc(-c2cc3cccc(OC)c3oc2=O)cc1,24.1
19,COc1cccc2cc(-c3ccccc3)c(=O)oc12,54.4

row,SMILES,inhibition [%]
1,O=c1oc2c(O)cccc2cc1-c1nc2ccccc2[nH]1,7.2
2,O=C(CNS(=O)(=O)c1ccc(Cl)c(C(F)(F)F)c1)NC1CCCCC1,20.4
3,CC(=O)CSc1nnc(Cc2ccc3c(c2)OCO3)o1,73.1
4,N#CCSc1nnc(Cc2ccc3c(c2)OCO3)o1,73.3
5,Cn1nc(-c2ccccc2)c(COC(=O)c2cccc(Cl)c2)c1S(=O)(=O)c1ccccc1,-7.33
6,CC(C)C(=O)Nc1cccc(-c2nc3ccccc3o2)c1,9.28
7,O=C(Nc1cccc(-c2nc3ccccc3c(=O)o2)c1)c1ccccc1,60.9
8,CC(=O)Nc1ccc(-c2nc3ccccc3c(=O)o2)cc1,68.8
9,CCCC(=O)Nc1cccc(-c2nc3cc(C)c(C)cc3o2)c1,-4.03
10,O=C(Nc1ccc2nc(-c3ccccc3)oc2c1)c1ccco1,-0.45
11,CC(=O)Nc1cccc(-c2nc3ccccc3o2)c1,8.44
12,CCCC(=O)Nc1cccc(-c2nc3ccccc3o2)c1,-1.01
13,CCC(CC)C(=O)Nc1cccc(-c2nc3ccccc3o2)c1,-1.13
14,O=P(Oc1ccccc1)(Oc1ccccc1)C(O)c1ccc(Cl)cc1 (stereo unspecified),-12
15,COc1cccc(CN2CCNC(=O)C2CC(=O)NC2Cc3ccccc3C2)c1 (stereo unspecified),-15.6
16,COc1ccc(C(=O)/C=C\N2CCOCC2)cc1,10.4
17,COCCNC(=S)N1CCC(NC(=O)Nc2ccc(C)cc2)CC1,-2
18,O=C(NCCCNC(=O)c1ccco1)c1ccc(F)cc1,-2.4
